Screening data: PubChem, Sanford-Burnham Center for Chemical Genomics
CD11b adhes enh: enhancers of human CD11b/CD18 binding to fibrinogen | K562 CD11b/CD18 adhesion to fibrinogen, ATPlite luminescence | AID 1499 | P05107+P11215 | actives 0.07% (n = 93,000) | activation, % at 10 µM;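 active = 10 µM primary screen giving 50% or more activity, confirmed by 40% or more on retest at that dose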
CYP2C9 inh: blocks human cytochrome P450 2C9; P11712; CYP2C9 Supersomes, luciferin-H conversion, luminescence; inhibition, % at 5 µM; actives 20% (n = 96,000);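 active = blocking of liver enzyme CYP2C9 beyond about 50% at 5 µM, limit read from the data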
CYP2C19 act: increases human CYP2C19 enzyme activity; 96,000 tested, under 10 active; recombinant CYP2C19, luciferin-H EGE luminescence; stronger effect = higher value; 0 = fully inhibited enzyme, 1 = untreated enzyme; AID 1025; activation factor at 5 µM; P33261;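 active = activation factor of at least 2 at 5 µM in the primary screen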;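 note: 0 = wells with 2.5 mM tranylcypromine and 1 = vehicle-only wells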
Target sequence (P33261 whole entry, looked up): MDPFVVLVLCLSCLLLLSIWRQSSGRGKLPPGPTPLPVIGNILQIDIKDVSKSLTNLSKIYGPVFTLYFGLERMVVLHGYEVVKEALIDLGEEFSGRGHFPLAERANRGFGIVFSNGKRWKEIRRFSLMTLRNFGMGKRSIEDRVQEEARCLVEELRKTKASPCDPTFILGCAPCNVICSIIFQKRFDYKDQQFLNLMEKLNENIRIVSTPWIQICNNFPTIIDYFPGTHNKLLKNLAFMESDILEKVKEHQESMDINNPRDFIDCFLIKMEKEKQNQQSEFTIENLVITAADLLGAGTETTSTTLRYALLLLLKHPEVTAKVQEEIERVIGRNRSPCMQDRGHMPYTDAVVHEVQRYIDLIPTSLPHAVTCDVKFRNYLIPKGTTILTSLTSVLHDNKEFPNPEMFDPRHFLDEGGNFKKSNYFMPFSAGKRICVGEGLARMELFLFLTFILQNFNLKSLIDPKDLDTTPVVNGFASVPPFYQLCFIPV
Mac1 fbg inh: CD11b/CD18-fibrinogen binding inhibition. actives 0.54% (n = 93,000). inhibition, % at 10 µM. AID 1497. K562 CD11b/CD18 adhesion to fibrinogen, ATPlite luminescence; Mn2+ added to activate the integrin. P05107+P11215;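 active = primary inhibition of 50% or more at 10 µM, then 40% or more on retest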
CYP2C9 activ: activators of human CYP2C9. P11712. recombinant CYP2C9, luciferin-H conversion, luminescence; stronger effect = higher value; factor 1 = untreated enzyme, 0 = blocked. activation factor at 5 µM. actives 1.4% (n = 96,000);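 active = activation factor of 2 or more for CYP2C9 at a 5 µM dose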;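 note: 0 = sulfaphenazole-blocked wells and 1 = vehicle-only wells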
CYP2C19 inhib: inhibitors of human CYP2C19; CYP2C19 Supersomes, luciferin-H EGE luminescence, 30 min; inhibition, % at 5 µM; actives 21% (n = 96,000); P33261; AID 778;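 active = CYP2C19 inhibition above a set limit at 5 µM in the primary screen, cut at about 50% in these data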;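 note: plate controls were negative control wells for no effect and 2.5 mM tranylcypromine positive control for full effect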
An asterisk follows results filed as active; nt = not tested or not shown. Shown are actives, neighbours in structure and some others; about 28% of the full set was active somewhere.

SMILES	CD11b adhes enh	CYP2C9 inh	CYP2C19 act	Mac1 fbg inh	CYP2C9 activ	CYP2C19 inhib
N#CC1=C(N)NC(SCC(=O)Nc2ccccc2)=C(C#N)C12CCCC2	2	95*	0	6	0.1	99*
CSc1ccccc1NC(=O)Nc1ccc(F)c(Cl)c1	nt	0	1	nt	1	-4
COc1ccc(NC(=O)c2ccc(Br)o2)c([N+](=O)[O-])c1	1	-6	0.9	-4	1.1	5
CCOc1ccc(C2c3c(oc4ccccc4c3=O)C(=O)N2c2ccc(C)cn2)cc1OC (configuration not stated)	0	82*	0.9	-9	0.2	12
CCCC(=O)NC(C)c1nc2ccccc2n1C(C)C (configuration not stated)	-1	6	0.9	-66	0.9	9
O=C(NCCSCc1ccccc1)c1ccc(C2SCC(=O)N2Cc2ccccc2)cc1 (configuration not stated)	-2	97*	0.1	17	0	92*
CCN(C(=O)Cc1cccs1)c1nnc(-c2cccnc2)s1	4	50*	0.5	0	0.5	48
Cc1ccc2c(c1)CCCN2C(=O)c1ccc2c(c1)OCO2	6	40	0.1	-8	0.6	90*
O=C(COc1cccc(F)c1)N[C@@H](Cc1ccccc1)c1nc2ccccc2[nH]1	4	nt	nt	-4	nt	nt
COC(=O)C1=C(C)N=C2SC(C)C(=O)N2C1/C=C/c1ccccc1OC (configuration not stated)	-1	63*	0.2	7	0.4	81*
CC1CCc2cc(F)ccc2N1C(=O)CCC(=O)O (configuration not stated)	-2	-3	1	-17	1	-2
CCOn1c(=O)c(-c2cccs2)[n+]([O-])c2ccccc21	0	53*	0.4	3	0.5	58*
COc1ccc(C2(C(=O)NC3CCCCC3)CCOCC2)cc1OC	0	2	0.9	-7	1	15
Cc1ccc(-c2csc3ncnc(-n4cnc5ccccc54)c23)cc1	-1	nt	nt	8	nt	nt
Cc1nn(-c2ccccc2)c(Cl)c1/C=C/C(=O)c1ccccc1	1	66*	0.3	24	0.3	70*
CCCCC(CC)CNC(=O)C1CCCN(S(=O)(=O)c2cnc[nH]2)C1 (configuration not stated)	0	93*	0	-10	0.1	100*
CCCCn1c(SCC(N)=O)nc2c(sc3ccccc32)c1=O	-3	24	0.7	15	0.8	29
Cc1sc2nc(C)n(/N=C/c3ccc(O)cc3)c(=O)c2c1C	-2	7	1	6	0.9	0
CC1(C)CC(=O)C(/C=N/n2c(C(F)(F)F)nc3ccccc3c2=O)=C(O)C1	-4	30	1.1	-21	0.7	-9
Cc1noc(NS(=O)(=O)c2ccc(NC(=O)CSc3nnc(-c4ccccc4)n3C3CCCCC3)cc2)c1C	2	32	0.8	-12	0.7	18
CC(C)CCNC(=O)c1ccc2c(c1)ncn2C1CCCCC1	-2	33	0.9	2	0.7	13
CC1CCCCC1NC(=O)COn1nnc2ccc(Cl)cc21 (configuration not stated)	0	-85	0	-15	1.9	98*
N#Cc1cc(-c2ccccc2)cnc1Sc1ccccc1	nt	78*	0.7	nt	0.2	28
Cc1cc2nc(-c3ccc(SCC(=O)N4CCOCC4)nc3)[nH]c2cc1C	-3	20	0.9	-16	0.8	13
O=C(c1ccco1)N1CCN(Cc2nc3ccc([N+](=O)[O-])cc3c(=O)n2-c2ccccc2F)CC1	0	29	0.7	4	0.7	28
SMILES	CD11b adhes enh	CYP2C9 inh	CYP2C19 act	Mac1 fbg inh	CYP2C9 activ	CYP2C19 inhib
Nc1c(S(=O)(=O)c2cccs2)c2nc3ccccc3nc2n1/N=C/c1cccc(O)c1	-1	80*	0.6	3	0.2	42
CCOC(=O)C1CCCN(CC(=O)NC2CC2)C1 (configuration not stated)	-5	-4	1	1	1	-1
O=C(Nc1ccccc1C(=O)NC(Cc1ccccc1)C(=O)NC1CCCCCC1)c1ccccc1 (configuration not stated)	nt	71*	0.6	nt	0.3	45
CCc1cccc(C)c1NC(=O)C(c1ccccc1)N1CCC1=O (configuration not stated)	-4	-9	1.1	10	1.1	-15
O=C(Nc1ccccc1Cl)C1CCN(Cc2cnn(-c3ccccc3)c2-n2cccc2)CC1	2	23	0.8	-12	0.8	18
Nc1nc(NCc2ccco2)nn1-c1ccccc1	3	0	1	5	1	4
Cc1ccc(S(=O)(=O)NCC2CCC(C(=O)NCCCN3CCOCC3)CC2)cc1 (configuration not stated)	-1	2	1	-36	1	-2
CCSc1ncnc2c1sc1nc3c(cc12)COC(C)(C)C3	-3	nt	nt	15	nt	nt
COc1ccc(S(=O)(=O)NCc2ccc(C(=O)N3CCN(c4ccccn4)CC3)cc2)cc1	nt	44	0.8	nt	0.6	20
CCc1ccccc1N(C(=O)c1cccs1)C1C=CS(=O)(=O)C1 (configuration not stated)	nt	14	0.3	nt	0.9	71*
C=CCc1ccccc1OCC(O)CN1CCN(Cc2ccc3c(c2)OCO3)CC1 (configuration not stated)	2	41	0.5	-14	0.6	48
O=C(CN(C(=O)c1cc2c(s1)CCC2)C1CCCC1)NCc1cccs1	-2	82*	0.3	-7	0.2	66*
Cc1cccc(NC(=O)C(NS(=O)(=O)c2ccc3c(c2)CCC(=O)N3)c2ccccc2)n1 (configuration not stated)	-6	39	0.9	-8	0.6	8
CCOc1cc(S(=O)(=O)N2CCN(c3ccc(F)cc3)CC2)c(OCC)cc1-n1cnnn1	-3	18	1	-4	0.8	-4
Cc1ccc(S(=O)(=O)Cc2ccc(C(=O)N3CCN(Cc4ccccc4)CC3)o2)cc1	-2	92*	0.6	9	0.1	41
Cc1ccc(-n2c(SCC(N)=O)nc3c(c2=O)C2(CCCC2)Cc2ccccc2-3)cc1	-1	nt	nt	1	nt	nt
Cc1ccc2c(CSc3nc4ccccc4c(=O)n3CCCO)cc(=O)oc2c1C	18	96*	0.3	12	0	68*
Cc1ccc(-c2csc(NC(=O)c3cccc(S(=O)(=O)N4CCN(C)CC4)c3)n2)cc1	4	6	0	-11	0.9	97*
O=C(CSc1nc2ccccc2o1)NC(=O)NCc1ccco1	1	25	0.5	4	0.8	51*
